Test results taken from PubChem BioAssay.
Calls of active or inactive are those of the source.

Assays:
[1] = binders of probe aFSTL3 on microarray, primary screen, stem cell growth factor project, biochemical, small-molecule microarray, fluorescence 635/667 (AID 1064); settings: higher = more signal;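 note: measures binding of the biotinylated anti-FSTL3 antibody to printed compounds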
[2] = binders from COS7 lysate, DM2A8 probe, primary screen, torsin A project, cell lysate, small-molecule microarray, fluorescence 635/667 (AID 1065); settings: higher = more signal, COS7 lysate expressing mutant human TOR1A
[3] = binders of probe aFGF2 on microarray, primary screen, stem cell growth factor project, biochemical, small-molecule microarray, fluorescence 635/667 (AID 1067); settings: higher = more signal;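 note: measures binding of biotinylated aFGF2 protein to printed compounds on slides; z-score merges feature fluorescence and signal-to-noise across triplicate slides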
[4] = binders of probe aFGF10 on microarray, primary screen, stem cell growth factor project, biochemical, small-molecule microarray, fluorescence 635/667 (AID 1071); settings: higher = more signal;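 note: score merges 667 nm spot intensity and signal to noise from triplicate slides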
[5] = biological target: Neurogenic locus notch homolog protein 2 (Homo sapiens) (UniProt Q04721); assay: Notch2 binders on small-molecule microarrays, primary screen, biochemical, small-molecule microarray, 635 nm fluorescence, stem cell growth factors (AID 1073); settings: Notch2 binding, higher = more signal
Sequence of Neurogenic locus notch homolog protein 2 (Homo sapiens) (Q04721 whole entry, looked up, canonical isoform): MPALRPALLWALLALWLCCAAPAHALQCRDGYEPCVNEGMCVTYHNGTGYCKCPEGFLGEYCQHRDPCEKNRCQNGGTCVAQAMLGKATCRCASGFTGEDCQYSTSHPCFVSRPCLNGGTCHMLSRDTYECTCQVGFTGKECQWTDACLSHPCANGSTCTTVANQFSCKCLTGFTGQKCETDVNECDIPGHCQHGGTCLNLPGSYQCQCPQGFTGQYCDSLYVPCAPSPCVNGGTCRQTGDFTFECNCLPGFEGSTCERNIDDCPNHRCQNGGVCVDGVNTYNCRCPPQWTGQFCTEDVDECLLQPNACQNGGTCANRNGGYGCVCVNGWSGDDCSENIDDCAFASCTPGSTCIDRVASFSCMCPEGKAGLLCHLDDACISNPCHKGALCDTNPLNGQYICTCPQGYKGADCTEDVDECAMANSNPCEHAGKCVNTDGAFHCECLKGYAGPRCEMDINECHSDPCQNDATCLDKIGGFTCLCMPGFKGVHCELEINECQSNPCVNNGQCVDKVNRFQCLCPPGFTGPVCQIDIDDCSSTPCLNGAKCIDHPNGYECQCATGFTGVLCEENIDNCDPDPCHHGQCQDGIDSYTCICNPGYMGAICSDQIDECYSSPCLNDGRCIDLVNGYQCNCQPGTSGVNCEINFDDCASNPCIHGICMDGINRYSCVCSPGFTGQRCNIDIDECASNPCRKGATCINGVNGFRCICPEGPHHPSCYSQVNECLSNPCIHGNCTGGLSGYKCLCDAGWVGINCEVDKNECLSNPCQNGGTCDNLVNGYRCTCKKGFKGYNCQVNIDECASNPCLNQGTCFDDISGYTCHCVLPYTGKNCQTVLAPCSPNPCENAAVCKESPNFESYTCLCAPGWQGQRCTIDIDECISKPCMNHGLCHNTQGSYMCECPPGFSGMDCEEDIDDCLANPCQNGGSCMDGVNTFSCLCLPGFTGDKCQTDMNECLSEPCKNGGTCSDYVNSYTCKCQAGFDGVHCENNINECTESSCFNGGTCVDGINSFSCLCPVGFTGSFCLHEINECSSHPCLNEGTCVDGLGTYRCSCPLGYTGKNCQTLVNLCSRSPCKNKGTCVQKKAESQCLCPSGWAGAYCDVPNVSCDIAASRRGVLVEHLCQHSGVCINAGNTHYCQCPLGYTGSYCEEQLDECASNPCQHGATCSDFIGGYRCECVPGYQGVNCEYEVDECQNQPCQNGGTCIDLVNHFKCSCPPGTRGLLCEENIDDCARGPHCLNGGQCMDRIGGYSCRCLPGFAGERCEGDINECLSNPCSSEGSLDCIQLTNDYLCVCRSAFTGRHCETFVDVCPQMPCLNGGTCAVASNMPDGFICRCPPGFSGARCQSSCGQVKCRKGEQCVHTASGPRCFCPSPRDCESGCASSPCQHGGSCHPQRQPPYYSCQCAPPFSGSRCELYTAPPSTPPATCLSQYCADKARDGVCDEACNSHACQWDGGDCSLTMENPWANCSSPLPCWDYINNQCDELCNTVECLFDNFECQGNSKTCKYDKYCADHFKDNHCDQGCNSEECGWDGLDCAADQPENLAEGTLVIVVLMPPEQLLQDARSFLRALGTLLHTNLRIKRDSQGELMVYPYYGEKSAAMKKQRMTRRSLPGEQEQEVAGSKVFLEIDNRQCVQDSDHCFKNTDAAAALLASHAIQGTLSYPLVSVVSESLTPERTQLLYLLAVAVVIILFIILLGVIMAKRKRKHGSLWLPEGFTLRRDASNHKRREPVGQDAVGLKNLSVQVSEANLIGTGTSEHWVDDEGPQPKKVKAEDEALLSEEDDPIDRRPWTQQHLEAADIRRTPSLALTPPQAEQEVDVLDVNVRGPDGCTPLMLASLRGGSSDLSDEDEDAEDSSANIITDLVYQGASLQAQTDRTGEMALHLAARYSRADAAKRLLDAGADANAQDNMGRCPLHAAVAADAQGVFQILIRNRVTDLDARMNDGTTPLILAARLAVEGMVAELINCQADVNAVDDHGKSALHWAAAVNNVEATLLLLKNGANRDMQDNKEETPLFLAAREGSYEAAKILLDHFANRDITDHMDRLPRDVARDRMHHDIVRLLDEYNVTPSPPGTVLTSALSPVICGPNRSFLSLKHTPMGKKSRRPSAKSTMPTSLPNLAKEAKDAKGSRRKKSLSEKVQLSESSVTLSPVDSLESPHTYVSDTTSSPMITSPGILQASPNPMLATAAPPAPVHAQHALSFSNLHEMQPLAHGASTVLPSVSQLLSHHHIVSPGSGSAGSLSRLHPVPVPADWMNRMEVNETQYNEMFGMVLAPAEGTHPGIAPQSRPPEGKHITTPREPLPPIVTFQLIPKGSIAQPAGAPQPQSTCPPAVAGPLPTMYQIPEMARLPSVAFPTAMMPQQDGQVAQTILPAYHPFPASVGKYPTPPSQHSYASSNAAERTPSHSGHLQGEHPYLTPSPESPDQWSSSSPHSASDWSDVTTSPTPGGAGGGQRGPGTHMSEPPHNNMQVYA

[6] = biological target: Pro-neuregulin-1, membrane-bound isoform (Homo sapiens) (UniProt Q02297); assay: NRG1 binders on small-molecule microarrays, primary screen, psychiatric disease protein project, biochemical, small-molecule microarray, fluorescence 635/667 (AID 1075); settings: NRG1 binding, 635 nm fluorescence, higher = more signal;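 note: score combines 667 nm spot fluorescence with signal to noise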
Sequence of Pro-neuregulin-1, membrane-bound isoform (Homo sapiens) (Q02297 whole entry, looked up, the tested form may be a part, canonical isoform): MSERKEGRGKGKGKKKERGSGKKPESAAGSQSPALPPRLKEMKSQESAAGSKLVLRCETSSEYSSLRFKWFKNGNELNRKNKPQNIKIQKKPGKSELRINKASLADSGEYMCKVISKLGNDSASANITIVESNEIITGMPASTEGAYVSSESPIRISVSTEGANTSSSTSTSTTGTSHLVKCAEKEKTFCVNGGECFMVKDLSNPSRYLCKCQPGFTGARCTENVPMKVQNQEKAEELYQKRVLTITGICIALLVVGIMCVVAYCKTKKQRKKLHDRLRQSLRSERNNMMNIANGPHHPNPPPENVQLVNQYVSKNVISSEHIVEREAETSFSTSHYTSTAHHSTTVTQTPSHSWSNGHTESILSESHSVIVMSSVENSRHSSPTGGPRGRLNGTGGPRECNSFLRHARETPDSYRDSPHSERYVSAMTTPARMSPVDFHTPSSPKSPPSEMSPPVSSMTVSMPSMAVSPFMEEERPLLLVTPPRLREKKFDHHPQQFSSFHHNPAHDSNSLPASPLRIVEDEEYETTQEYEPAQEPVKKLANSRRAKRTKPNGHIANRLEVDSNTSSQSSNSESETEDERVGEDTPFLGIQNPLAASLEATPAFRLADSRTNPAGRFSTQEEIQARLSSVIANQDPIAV

[7] = test system: Neuregulin-1 EGF-like domain; assay: binders of neuregulin-1 EGF-like domain, primary screen, biochemical, small-molecule microarray, 635 nm fluorescence (AID 1081); settings: small-molecule microarray binding, higher = more signal;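 note: binding of the protein to compounds printed on small-molecule microarray slides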
[8] = FRG1 promoter luciferase signal modulators, primary screen, FRG1 inhibition for FSHD, cell-based, C2C12 myotubes, firefly/Renilla luciferase, luminescence (AID 1084); settings: higher = more signal, called active from +8 up or from −8 down
[9] = binders of probe aFST on microarray, primary screen, stem cell growth factor project, biochemical, small-molecule microarray, fluorescence 635/667 (AID 1086); settings: higher = more signal;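 note: score merges 667 nm fluorescence with signal-to-noise of each printed compound spot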
[10] = binders of probe aHhip on microarray, primary screen, stem cell growth factor project, biochemical, small-molecule microarray, fluorescence 635/667 (AID 1087); settings: higher = more signal;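 note: score merges spot fluorescence at 667nm with spot signal to noise ratio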

| SMILES | composite z-score [1] | composite z-score [2] | composite z-score [3] | composite z-score [4] | composite z-score [5] | composite z-score [6] | composite z-score [7] | z-score [8] | composite z-score [9] | composite z-score [10] |
| --- | --- | --- | --- | --- | --- | --- | --- | --- | --- | --- |
| CCOC(=O)C[C@H]1[C@H](OC(=O)c2ccc(C(=O)c3ccccc3)cc2)[C@@H](NC(=O)c2ccc3ccccc3n2)c2cc(OCCCO)ccc2N1C(=O)c1ccccc1 | -0.384 | 0.264 | 0.0498 | 1.03 | 0.454 | 0.45 | 0.975 | 0.823 (inactive) | 0.493 | -0.243 |
| CN1C(=O)C2C=CC(C(O)c3ccc([N+](=O)[O-])cc3)N(N3CCCCC3)C2C1=O (stereo not given) | 1.11 | -0.306 | 0.132 | 0.695 | 1.6 | 1.3 | 0.961 | 0.198 (inactive) | 1.36 | -0.365 |
| [N-]=[N+]=NCc1ccccc1C[C@]1(C(=O)N2CCCCC2)N=C(c2ccc(OCCCO)cc2)O[C@H]1c1ccccc1N=[N+]=[N-] | 0.643 | 0.133 | 0.158 | 0.816 | 1.3 | 1.57 | 1.1 | -1.99 (inactive) | 0.637 | -0.233 |
| C=C(CCCC)/C(=C/C[C@@H](OC(C)=O)c1ccc(OCCO)cc1)c1cnc2ccccc2c1 | 0.0374 | 0.372 | -0.0598 | 0.242 | 0.913 | 0.952 | 1.01 | -1.51 (inactive) | -0.156 | -0.0618 |
| O=C(NCCO)C1=C[C@H](Oc2ccccc2I)[C@@H](O)[C@H](N(Cc2ccco2)C(=O)Cc2ccccc2)C1 | 0.0391 | 0.208 | -0.112 | 0.236 | 0.299 | -0.352 | -0.473 | 0.157 (inactive) | -0.0165 | 0.12 |
| COCCOC(=O)N1C(=O)[C@@]2(c3cc(C#Cc4ccc(OC)cc4)ccc31)[C@H](c1ccc(O)cc1)N1[C@H](c3ccccc3)[C@H](c3ccccc3)OC(=O)[C@H]1[C@@H]2C(=O)N1CCc2cc(OC)c(OC)cc2C1 | 0.0419 | 0.87 | 0.0415 | 0.475 | 0.971 | 0.71 | 0.898 | -0.0112 (inactive) | 0.611 | 0.0873 |
| COc1ccc(-c2cc3c(c(-c4ccc(Oc5ccccc5)cc4)n2)[Si](C(C)C)(C(C)C)OC3)cn1 | -0.264 | -0.65 | -0.163 | 0.0106 | 0.358 | -0.264 | -0.502 | -0.211 (inactive) | 0.406 | -0.0994 |
| C#C[C@H](O[Si](C#Cc1ccc(Oc2ccccc2)cc1)(C(C)C)C(C)C)c1ccccc1 | -0.247 | 1.27 | -0.0613 | 0.853 | 1.25 | 0.206 | 0.801 | 0.297 (inactive) | 0.315 | -0.0994 |
| C=CCNC(=O)[C@@H]1[C@H]2C(=O)O[C@H](c3ccccc3)[C@H](c3ccccc3)N2[C@H](c2ccc(O)cc2)[C@@]12C(=O)Nc1ccc(C#CCNC(N)=O)cc12 | 0.0358 | 0.135 | -0.114 | -0.172 | -0.383 | 0.623 | -0.0033 | 1.57 (inactive) | -0.633 | -0.226 |
| COc1cc2c(cc1OC)CN(C(=O)[C@@H]1[C@H]3C(=O)O[C@H](c4ccccc4)[C@H](c4ccccc4)N3[C@H](c3ccc(O)cc3)[C@@]13C(=O)Nc1ccccc13)CC2 | 0.113 | 0.797 | -0.0614 | 0.257 | 0.171 | 1.03 | 1.16 | 0.421 (inactive) | 0.0729 | 0.0854 |
| CCOC(=O)[C@H]1C/C=C/C[C@H](C(=O)OCC)C(=O)O[C@H]2[C@@H](OC)O[C@H](CO)[C@@H](OC(=O)c3c(OC)cccc3OC)[C@@H]2OC1=O | 1.03 | 0.321 | -0.0275 | 0.259 | 0.297 | 1.12 | 1.02 | 0.418 (inactive) | 0.951 | 1.32 |
| O=C1c2ccccc2[C@](Cc2ccccc2I)(C(=O)NCCN2CCOCC2)[C@H](c2ccc(CO)cc2)N1Cc1ccccc1Cl | 0.118 | 0.469 | 0.07 | 0.915 | 1.13 | 1.24 | 1.29 | -1.96 (inactive) | 0.511 | 0.0274 |
| CCOC(=O)C[C@H]1[C@H](OC(=O)c2ccccc2-c2ccccc2)[C@@H](NC(=O)CC(C)C)c2cc(OCCCO)ccc2N1C(=O)Cc1ccc(OC)cc1 | -0.259 | 0.43 | -0.104 | 0.225 | 0.135 | 0.173 | -0.155 | 0.506 (inactive) | 0.327 | -0.199 |
| NC(=O)[C@@H]1[C@H]2C(=O)O[C@H](c3ccccc3)[C@H](c3ccccc3)N2[C@H](c2ccc(O)cc2)[C@@]12C(=O)Nc1ccccc12 | 0.241 | -0.933 | -0.179 | 0.0547 | -0.985 | 2.01 | 0.476 | 0.308 (inactive) | -0.114 | -0.314 |
| COC(=O)[C@@]1(Cc2ccc(F)cc2)[C@H]2c3cc(C(=O)N4CCCC4)n(CCCNc4ncc(C(F)(F)F)cc4Cl)c3C[C@H]2CN1C(=O)c1ccccc1 | 0.785 | -0.245 | 0.222 | 0.564 | 1.66 | 1.73 | 1.3 | 0.506 (inactive) | 0.977 | 0.449 |
| C=CCNC(=O)[C@@H]1[C@H]2C(=O)O[C@H](c3ccccc3)[C@H](c3ccccc3)N2[C@H](c2ccccc2OCCO)[C@@]12C(=O)N(C(=O)OCCOC)c1ccccc12 | 0.599 | 0.603 | -0.107 | 0.73 | 1.32 | 0.848 | 1.29 | -0.0386 (inactive) | 0.562 | 0.621 |
| C[C@H]1C2[C@H](Cc3ccccc3)NC(=O)[C@]23C(=O)N[C@H](Cc2ccccc2)C(=O)N2CCC[C@H]2C(=O)NC/C=C\C/C=C/C3[C@@H]2O[C@]12C (stereo not given in full) | -0.4 | -0.217 | -0.0439 | 0.293 | 0.451 | 0.455 | -0.473 | 1.59 (inactive) | 0.0114 | -0.236 |
| C=CCNC(=O)[C@H]1[C@@H]2C(=O)O[C@@H](c3ccccc3)[C@@H](c3ccccc3)N2[C@@H](c2ccccc2OCCO)[C@]12C(=O)Nc1ccc(C#CCC(C(=O)OC)C(=O)OC)cc12 | 0.0775 | 0.44 | 0.0468 | 0.423 | 1.53 | 1.46 | 1.34 | -0.616 (inactive) | 1.08 | 0.409 |
| CCCCCN1CC=CC23O[C@@H]4/C=C\CCC(C)OC(=O)C4[C@H]2C(=O)N(C(C)CO)[C@@H]3C1=O (stereo not given in full) | -0.411 | -1.14 | -0.164 | -0.043 | -0.602 | 0.946 | 0.38 | -1.32 (inactive) | -0.258 | -0.268 |
| CC1CC/C=C\[C@H]2OC34C=CCN(Cc5ccccc5)C(=O)[C@H]3N(CCCO)C(=O)[C@@H]4C2C(=O)O1 (stereo not given in full) | 0.291 | 0.141 | -0.118 | -0.365 | -0.557 | 0.909 | 1.48 | 0.242 (inactive) | -0.662 | -0.0645 |
| CC#CC(=O)Oc1ccccc1C=CC(=O)OCC | -0.156 | -0.0011 | -0.0268 | 0.238 | 0.53 | 0.133 | 0.448 | 0.809 (inactive) | 0.163 | -0.125 |
| COC(=O)C(CC#Cc1ccc2c(c1)[C@]1(C(=O)N2)[C@H](C(=O)Nc2nc3ccccc3s2)[C@H]2C(=O)O[C@H](c3ccccc3)[C@H](c3ccccc3)N2[C@@H]1c1ccc(O)cc1)C(=O)OC | -0.485 | 0.919 | 0.0495 | 0.621 | 1.33 | 1.37 | 1.36 | 1.28 (inactive) | 0.688 | -0.0618 |
| CCCC[C@H]1OB(O)C[C@H]2C1=C(COC)C[C@H]1C(=O)N(C)C(=O)[C@H]12 | -0.441 | 0.49 | -0.144 | 0.18 | 0.364 | -0.149 | 0.6 | 0.0329 (inactive) | 0.106 | -0.15 |
| CC(C)CNC(=O)[C@@]1(Cc2ccccc2I)c2ccccc2C(=O)N(C2CCCCC2)[C@H]1c1ccc(CO)cc1 | 0.654 | 1.26 | 0.162 | 0.685 | 0.142 | 0.925 | 1.05 | -3.41 (inactive) | 0.481 | 0.702 |
| Cc1ccc(S[C@]2(C(=O)O)CC(=O)N(C(C)C)[C@@H]2c2ccc(CO)cc2I)cc1 | 1.83 | 1.16 | 0.0477 | -0.0395 | 0.175 | 1.89 | 1.16 | -0.974 (inactive) | 1.33 | -0.148 |
| CO[C@H]1O[C@H](CO)[C@@H](OC(=O)Nc2ccc(C(F)(F)F)cc2)[C@H](OC(=O)Nc2ccc3c(c2)OCO3)[C@@H]1OC(=O)Nc1ccc2c(c1)OCO2 | -0.139 | 1.62 | 0.0666 | 1.22 | 1.51 | 1.76 | 1.29 | 3.93 (inactive) | -0.0167 | 0.124 |
| Cc1ccc(S[C@]2(C(=O)NC3CC3)CC(=O)N(Cc3ccccc3)[C@@H]2c2ccc(CO)cc2I)cc1 | 0.433 | -0.703 | -0.146 | 0.333 | -0.823 | 1.23 | 0.966 | -2.74 (inactive) | -0.73 | -0.0047 |
| CCCCCN1CC=CC23O[C@@H]4C=CCCOC(=O)C4[C@H]2C(=O)N(CCCCCO)[C@@H]3C1=O (stereo not given in full) | 0.262 | 1.2 | -0.195 | -0.168 | -0.814 | 0.927 | 1.55 | -0.666 (inactive) | -0.432 | -0.45 |
| COc1ccc([C@H]2OC[C@@H]3C[C@@H](Cc4ccccc4)C(=O)N32)cc1 | -0.446 | 0.466 | 0.0216 | 0.526 | 0.426 | -0.103 | 1.11 | -3.02 (inactive) | 0.357 | 0.115 |
